Hits are enriched below; roughly 7.5% of the tested compounds scored in any of these assays.
FLuc counter – counter-screen for miR-21 project: firefly luciferase inhibitors or activators; Potency, µM (highest dose often 57.5 µM), without a hit: at the highest dose activity change, negative = inhibition, actives largely listed as inhibitors; P08659; AID 588342; hit rate 6.9% among 360,000; purified FLuc, Km substrates, luminescence inhibition;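 further: plate controls were vehicle for no effect and reference inhibitor for full effect; nearly all actives have a fitted effect of over 55% in size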
Target sequence (P08659 whole entry, looked up): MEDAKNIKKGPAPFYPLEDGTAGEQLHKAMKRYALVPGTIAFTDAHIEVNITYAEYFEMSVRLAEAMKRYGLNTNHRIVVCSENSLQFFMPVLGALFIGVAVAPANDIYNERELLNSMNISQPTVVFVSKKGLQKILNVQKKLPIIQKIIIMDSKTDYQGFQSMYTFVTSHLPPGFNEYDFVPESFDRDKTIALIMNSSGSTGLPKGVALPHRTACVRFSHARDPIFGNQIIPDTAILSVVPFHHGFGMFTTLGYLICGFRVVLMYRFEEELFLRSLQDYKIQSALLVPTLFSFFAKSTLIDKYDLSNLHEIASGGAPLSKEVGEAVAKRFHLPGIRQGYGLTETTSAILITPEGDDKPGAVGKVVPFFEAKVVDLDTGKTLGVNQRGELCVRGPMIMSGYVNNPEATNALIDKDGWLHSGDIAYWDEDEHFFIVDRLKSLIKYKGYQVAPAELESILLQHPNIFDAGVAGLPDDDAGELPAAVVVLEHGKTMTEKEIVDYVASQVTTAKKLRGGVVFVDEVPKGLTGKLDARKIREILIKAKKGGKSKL
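Purified P. pyralis luciferase, 10 nM final, with Km-level 10 uM D-luciferin and 10 uM ATP in 50 mM Tris acetate pH 7.5, 10 mM Mg acetate, 0.01% Tween-20, 0.05% BSA; 6-point qHTS titration about 60 µM downward; luminescence read.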
Rab9 prom act – activates the Rab9 promoter | Huh7 Rab9 promoter-luciferase reporter, luminescence, 24 h | Potency, µM (titrated, usually from 9.22 µM), inactives show top-dose activation, negative = inhibition, usual class: activators | hit rate 2.8% among 320,000; further: % of control where 0% means no effect; nearly all actives have a fitted effect of over 60% in size
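Huh7 reporter line, Rab9 promoter upstream of luciferase. Compound exposure 24 h at 37 °C in reduced-serum medium with 10% FBS. Read-out: luminescence.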
NPC1 prom act – activators of NPC1 promoter. hit rate 2.4% among 320,000. Huh7 NPC1 promoter luciferase reporter, 24 h. Potency, µM (series often up to 9.22 µM), for inactives: top-dose activation, actives largely listed as activators; further: % of control where 0% means no effect; nearly all actives have a fitted effect of over 60% in size
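Huh7 cells stably carrying NPC1 promoter–luciferase, plated in Opti-MEM with 10% FBS for 2 h, were exposed to compound in DMSO for 24 h at 37 °C; luciferase reagent was added for 10 min and luminescence read.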
ELG1 genotoxic – inducers of genotoxicity in HEK293T ELG1-luciferase cells; hit rate 1.3% among 330,000; HEK293T ELG1-luciferase reporter, luminescence, 16 h; Potency, µM (top dose mostly 46 µM), inactives show top-dose activity change, positive = activation, hits mostly activators; AID 504466; further: % of control where 0% means no effect; nearly all actives have a fitted effect of over 60% in size
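Screening used a luciferase reporter fused to human ELG1 in HEK293T cells. Luminescence was read on a CCD plate imager after 16 hr exposure and 30 min ONE-Glo incubation.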
SMN2 splice enh – enhancers of SMN2 splice variant expression; AID 1458; HEK293 SMN2-luciferase splicing reporter, luminescence, 30-36 h; Potency, µM (highest dose often 46.1 µM), without a hit: at the highest dose activity change, positive = activation, most hits filed as activators; hit rate 2.8% among 210,000; further: % of control where 0% means no effect; nearly all actives have a fitted effect of over 55% in size
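HEK293 cells carry an SMN2 […]–luciferase reporter in which exon 7 inclusion puts luciferase in frame. Cells were plated 10-12 h before compound addition, then incubated 30-36 h at 37C. ONE-Glo luminescence was read; sodium butyrate at 4.5 mM final served as control.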
Luc counter – counter-screen: inhibitors of Kinase-Glo firefly luciferase; Q27757; AID 1379; Kinase-Glo luciferase, ATP luminescence, 8 min; Potency, µM (top dose mostly 38.3 µM), inactives show at the highest dose activity change, negative = inhibition, actives largely listed as inhibitors; hit rate 0.28% among 200,000; further: on the % scale 0 is the no-effect control and ±100 the full control effect; nearly all actives have a fitted effect of over 60% in size
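Kinase-Glo luciferase light output from ATP and luciferin was measured with 10 uM ATP, within the enzyme's linear range. Buffer: 50 mM imidazole pH 7.2, 50 mM KCl, 7 mM MgCl2, 0.01% Tween 20, 0.05% BSA; luminescence read after 8 min at ambient temperature.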
Numbers without * were called inactive; ? = inconclusive; . = no result shown; [ ] = another dose, or the depositor's remark. The call rests on the fitted dose curve; in most records, active means well fitted curve in the direction sought with a large enough effect; inconclusive means small, poorly fitted or top-dose-only effect, or another doubt; inactive means no such curve, though single readings can be large; an effect the other way counts as inactive or inconclusive. Potency means the concentration at half of the fitted maximal effect.

SMILES	FLuc counter	Rab9 prom act	NPC1 prom act	ELG1 genotoxic	SMN2 splice enh	Luc counter
COc1cccc(NS(=O)(=O)c2cc(-c3cnc(C4CC4)o3)ccc2C)c1	-16%	.	.	.	.	.
Fc1ccccc1CSc1nnc(-c2cccs2)o1	5.4µM*	1.8µM*	1.8µM*	8.2µM*	13µM*	8%
Cc1nc2cc(NC(=O)Nc3nccs3)ccc2n1C	4.3µM*	1.4µM*	1.4µM*	2.6µM*	14µM*	?
Fc1ccc2nc(Nc3nc4c(F)cc(F)cc4s3)sc2c1	8.5µM*	22%	?	1%	.	.
CCCOc1ccc(C(=O)CCNc2cccc(Cl)c2)cc1	-10%	25%	17%	10%	-16%	-1%
O=C(N/N=C/c1ccccn1)c1ccc(NC(=O)c2cccc([N+](=O)[O-])c2)cc1	?	9%	6%	-4%	1%	0%
Cc1ccc(OC(F)F)c(NC(=O)Nc2ccc3c(c2)OCO3)c1	?	6%	4%	-5%	.	.
COC(=O)CSc1nc(-c2cccs2)ccc1C#N	?	2.2µM*	1.8µM*	8.2µM*	14µM*	-7%
COc1ccccc1N1C(=O)S/C(=C\c2ccc(C)s2)C1=O	-21%	3.5µM*	?	?	.	.
COc1ccc(-c2cc(C(F)(F)F)n3nc(C(=O)NCC45CC6CC(CC(C6)C4)C5)cc3n2)cc1	-10%	.	.	.	-3%	.
COc1ccc(OC)c(NC(=O)Nc2cccc(OCc3cc(=O)n4cc(C)ccc4n3)c2)c1	1.2µM*	.	.	.	.	.
Cc1ccc(NC(=O)c2oc3ccccc3c2NC(=O)c2ccc(F)c(F)c2)cc1	-3%	.	.	.	-4%	.
Cc1ccc(S(=O)(=O)Nc2cccc(-c3cn4cccc(C)c4n3)c2)c(C)c1	?	.	.	.	-17%	.
Nc1cc2nc[nH]c2cc1N	15µM*	11%	-7%	19%	3%	-10%
Cn1c(C(=O)NC2CCCCC2)cc2sccc21	17µM*	4µM*	?	?	.	.
CC(C)(C)c1ccc(/C=N/n2cnnc2)cc1	19µM*	-8%	1%	8%	12%	-1%
NS(=O)(=O)c1ccc(NC(=O)/C=C/c2ccccc2[N+](=O)[O-])cc1	4%	0%	1%	-2%	-9%	-3%
Cc1nn(-c2ccccc2Cl)c(Cl)c1/C=N/Nc1cccc(C(=O)O)c1	0.12µM*	0.035µM*	?	?	0.071µM*	1%
N#C/C(=C\c1ccc(N2CCCCC2)o1)C(N)=O	?	7%	15%	8%	.	-2%
COC(=O)c1ccc(NC(=O)CCOc2ccccc2)cc1	-14%	-2%	-3%	16%	4%	0%
O=C(CSc1nc2cc(C(=O)NC3CCCC3)ccc2c(=O)n1CC1CCCO1)c1cccc(Cl)c1 (stereo not drawn)	-6%	.	.	.	.	.
Cn1nccc1C(=O)Nc1sc2c(c1C(N)=O)CCCC2	9.5µM*	?	25%	?	5%	-1%
COc1ccc(C(=O)c2cnc(/N=C/N(C)C)s2)cc1	?	26%	13%	11%	?	4%
Cc1cccc(Nc2nnc(SCC(=O)NCc3cccs3)s2)c1	11µM*	11%	7%	6%	5%	-3%
COc1ccc(C)cc1NS(=O)(=O)c1ccc2c(c1)N(C)CCO2	1%	-3%	-3%	-11%	.	.
SMILES	FLuc counter	Rab9 prom act	NPC1 prom act	ELG1 genotoxic	SMN2 splice enh	Luc counter
Oc1ccccc1/C=N/NC1=NCCCCC1	13µM*	2.2µM*	1.4µM*	?	13µM*	3%
Cc1ccc(NC(=O)/C=C/c2ccc3c(c2)OCO3)nc1	2.1µM*	2.5µM*	2.5µM*	?	2.8µM*	-2%
C=CCn1c(C)cc(C(=O)CSc2nc(N)cc(N)n2)c1C	21µM*	21%	1%	3%	-1%	-2%
Cc1ccc(C)n1-c1nnc(N2CCCC(C(=O)NCc3ccc(Cl)cc3)C2)s1 (stereo not drawn)	-14%	.	.	.	9%	.
Cc1cccc(-c2cc(C(=O)Nc3cccnc3)c3ccccc3n2)c1	15µM*	4%	-3%	-15%	.	.
Cc1ccc2c(c1)-n1c(nc3cc(Cl)ccc3c1=O)C(CC(C)C)NC2=O (stereo not drawn)	.	.	.	1%	.	.
Cc1nc(Nc2nc3ccccc3o2)nc2c1CCC2	1.7µM*	?	?	?	2µM*	?
Cc1c(C(C)(C)C)sc(=NC(=O)c2ccccc2O)n1C	0.95µM*	1µM*	2.8µM*	?	.	.
Cc1ccc(S(=O)(=O)N(C)C)cc1NC(=S)N1CCc2ccccc21	-1%	0%	-7%	-13%	-15%	2%
Cc1ccc(CNC(=O)COC(=O)c2cc3c(s2)CCC(C)C3)cc1 (stereo not drawn)	10%	-4%	-2%	2%	.	.
O=C(NCCc1ccccc1)c1ccc(Cn2c(SCc3ccc(F)cc3)nc3cccnc32)cc1	4.8µM*	.	.	.	.	.
CCOC(=O)c1ccc(Nc2cc(-c3ccccc3)nc(C)n2)cc1	-7%	.	.	.	.	.
CCCc1ccc(-c2ccc(F)c(N)c2)nc1	0.3µM*	0.4µM*	0.5µM*	?	0.71µM*	?
COC(=O)C1=C(C)NC(=O)/C1=C\c1cc(C)n(-c2ccc(F)cc2)c1C	19µM*	19%	0%	3%	3%	0%
Cc1ccc(Nc2nc(-c3ccc(C)cc3)c(CC(=O)O)s2)cc1	?	-1%	2%	4%	-8%	0%
COc1ccccc1N=Nc1ccc(O)c2ncccc12	6.7µM*	-22%	-35%	?	.	.
CCn1c(C(=O)Nc2cc(C)cc(C)c2)cc2sc(Cl)cc21	-20%	.	.	.	1%	.
NC(=O)C(C(=O)/C=C/c1ccc(Cl)cc1)=C1SCCS1	?	-17%	-11%	2%	.	.
CCOc1ccc(NC(=O)Nc2nnc(N3CCCCC3C)s2)cc1 (stereo not drawn)	-2%	.	.	.	.	.
Oc1ccccc1/C=N/Nc1nccnc1Cl	17µM*	-17%	-25%	13µM*	-86%	?
N#C/C(=C\c1ccccc1C(=O)O)c1nc2ccccc2[nH]1	-16%	-3%[1.84 µM]	-2%	1%	.	.
CCN(CC)CCN(Cc1cc2cc(C)c(C)cc2[nH]c1=O)C(=S)NCc1ccco1	24µM*	-4%	0%	0%	.	-4%
COc1ccc(C(=O)N/N=C/c2c(C)[nH]c(=O)[nH]c2=O)cc1	-7%	-1%	6%	0%	-3%	0%
COc1ccc(-c2cc(C(=O)NC3CCCC3)no2)cc1	2.1µM*	1.8µM*	0.79µM*	3.7µM*	.	.

Bioassay records as filed in PubChem.
